Wnt act – Wnt/beta-catenin pathway activators, primary screen, cell-based, plate reader, single point. Wnt/beta-catenin reporter cell assay, activator. activation, % at 9.35 µM. 300,000 compounds, 1.2% hits. AID 743398, 2014; in the data active = activation above about 30%, passing the limit was not always enough;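 note: 0% = neutral control wells and 100% = positive control wells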
GSIS activator – GLuc luminescence reporter in INS-1E cells, primary screen for activators of glucose-dependent secretion of insulin. 370,000 compounds, 0.61% hits. AID 743287, 2014. INS-1E GLuc reporter insulin secretion, 2-3 h. activation, % at 16.6 µM;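 active = lowest replicate activation of at least 40%, so every replicate reaches that level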;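 note: 0% = median of neutral control wells and 100% = median of IBMX positive control wells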
MITF TRPM1 HTS – activators of MITF-driven TRPM1 promoter reporter, primary screen, cell-based, SK-MEL-5, luciferase, single point; activation, % at 12.5 µM; SK-MEL-5 TRPM1-promoter luciferase, 24 h; % of positive control, neutral wells = 0; 300,000 compounds, 0.75% hits; AID 588334, 2011;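 active = mean activation of at least 80% with every replicate also reaching 80%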;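 note: 0% = neutral control wells and 100% = parthenolide positive control wells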
Env fusion inh – inhibitors of HIV-1 Env-driven cell-cell fusion, primary screen, HeLa-JRFL effector, CEM21 target cells, luciferase; inhibition, % at 12.3 µM; AID 651610, 2012; 360,000 compounds, 1.1% hits;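 active = mean replicate inhibition score of at least 50 and every replicate individually at or above 50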;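 note: 0% = plate neutral controls and 100% = maraviroc near 300 nM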
CFTR F508del cor – F508del CFTR correction, initial screen, CFBE line, single point; CFBE cells, YFP halide quenching; stimulated with forskolin plus potentiator P3; % fluorescence drop versus neutral controls; activity (quench increase), % at 7.58 µM; 350,000 compounds, 0.36% hits; AID 720511, 2013;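 active = mean added fluorescence quench of at least 8% versus neutral control, with both replicates also reaching 8%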;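 note: cells transiently co-express mutant CFTR-F508del with the halide-sensitive YFP; corrector assay measuring rescue of mutant channel to the surface after 24 h compound exposure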
* marks the source's active call; other numbers are inactive results; ? = inconclusive; · = no result given; [ ] = another dose, or the depositor's remark. A selection: hits, their analogues and other compounds. The true share with any hit is near 2.7%.

SMILES | Wnt act | GSIS activator | MITF TRPM1 HTS | Env fusion inh | CFTR F508del cor
COc1ccc(NC(=O)N(C)C[C@H]2Oc3ccc(NS(=O)(=O)c4ccc(Cl)cc4)cc3CC(=O)N([C@@H](C)CO)C[C@H]2C)cc1 | · | -11 | · | -9[16.7 µM] | 3
CC(C)(C)CC(C)(C)N=C1Nc2ccccc2NC12C[C@H]1CCC(=O)N3CC[C@@H](C2)[C@@H]13 (stereo partly specified) | 0 | · | 17 | -64 | -1
CO[C@H]1CC[C@H]2CCOc3ccc(C#N)cc3C(=O)N(C)CCCC(=O)N(C)C[C@@H]1O2 | · | 15 | · | 29[16.7 µM] | ·
Cc1ccc(/C=C2\SC(=S)N(CCC(=O)NNC(=O)c3ccccc3O)C2=O)cc1 | -6 | -3 | -22 | 0 | 1
C[C@@H]1CN([C@H](C)CO)C(=O)c2cc(C#CCc3ccccc3)cnc2O[C@H]1CN(C)Cc1cccnc1 | · | -3 | · | 26[16.7 µM] | 1
CO[C@@H](CN(C)S(=O)(=O)c1ccc(C)cc1)[C@H](C)CN(C(=O)Nc1ccccc1F)[C@@H](C)CO | · | -2 | · | · | -1
COc1cc(/C=N/Nc2ccc(C(F)(F)F)cn2)ccc1O | 31* | -10 | 10 | -16 | -1
CCCC(=O)Nc1ccc(N2CCN(S(C)(=O)=O)CC2)cc1 | -1 | 53* | 9 | 24 | ·
O=C(CN1CCOc2ccccc21)NCc1ccc(F)cc1 | 3 | -12 | -5 | 7 | 1
COc1ccc(SCCN2CC[C@@H](C)CCC2=O)cc1 | 4 | 20 | 58 | -71 | 3
C(=C\c1ccccc1)/C=N/N1CCN(c2ccccn2)CC1 | · | · | 85* | · | ·
O=C(O)c1cc(N/N=C/c2ccc(-c3ccccc3)cc2)ccc1Cl | 48* | -4 | 8 | -177 | -2
COc1ccc(C)cc1NC(=O)CNC(c1ccccc1)c1ccc(C)cc1 (stereo unspecified) | -5 | -5 | -27 | -141 | 13*
CN1CCN(C(=O)C2=C[C@H](c3ccccc3)C[C@H](OCCCCO)O2)CC1 | · | · | · | -5[16.7 µM] | -1
CCNC(=O)C[C@@H]1CC[C@H]2[C@H](COc3ccc(NC(=O)Nc4c(C)noc4C)cc3C(=O)N2C)O1 | · | -8 | · | -14[16.7 µM] | 1
O=C(COc1ccccc1F)NNC(=O)c1ccc2c(=O)n3c(nc2c1)CCC3 | 0 | 0 | -12 | · | -2
COc1ccc(/C(C)=N/NC(=O)c2cccc(S(=O)(=O)N3CCCC3)c2)c(O)c1 | -5 | 9 | -73 | 82* | 9.8*
COc1ccc(/C=N/Nc2nccnc2Cl)c(OC)c1 | · | 22 | 88* | 1 | ·
Cc1cc(Sc2nnc(/N=C/N(C)C)s2)c2ccccc2n1 | 1 | -14 | · | 56* | 0
CC1(Cc2ccccc2OC(F)(F)F)C(=O)Nc2ccc(-c3ccsc3)cc21 (stereo unspecified) | -1 | 4 | · | 71* | 1
CC(OC(=O)c1ccc(-n2cnnn2)cc1)C(=O)Nc1ccccc1F (stereo unspecified) | 51* | -22 | 5 | -14 | 0
O=C(C1CC1)N1CC2(C1)[C@H](c1ccccc1)[C@@H](CO)N2C(=O)CC1CC1 | · | 0 | · | · | -1
Cc1ccc(NC(=O)CN(C)C(=O)CCOc2cccc(C)c2)cc1 | 31* | 2 | 6 | 7 | ·
O=C(C[C@@H]1C[C@H]2c3cc(NC(=O)CC4CC4)ccc3O[C@H]2[C@H](CO)O1)NCc1ccccn1 | · | 3 | · | -37[16.7 µM] | 0
Cc1ccc(NC(=S)NC(=O)C2CCCC2)c(Br)c1 | 53* | -40 | 97* | -204 | 3
SMILES | Wnt act | GSIS activator | MITF TRPM1 HTS | Env fusion inh | CFTR F508del cor
C[C@H]1CN([C@@H](C)CO)S(=O)(=O)c2ccc(-c3ccc(C(=O)N(C)C)cc3)cc2O[C@H]1CN(C)Cc1ccccc1C(=O)O | · | 27 | · | 1[16.7 µM] | -4
CCOC(=O)CN(C(=O)CSc1nnc(-c2ccncc2)n1CCCN(C)C)c1ccccc1 | 36* | · | · | 0 | ·
Cc1ccc(OC(=O)COc2ccccc2)c(-n2nc3ccccc3n2)c1 | 55* | · | 37 | -226 | ·
O=c1[nH]c(COc2ccc(Br)cc2Cl)nc2ccccc12 | 44* | -4 | ? | -53 | 3
CC(O)CNc1nc(N)[nH]c(=O)c1N=Nc1ccccc1 (stereo unspecified) | -5 | -7 | -1 | · | 11*
COc1ccc(C#Cc2ccc3c(c2)c(=O)c2ccccc2n3C)cc1 | 2 | 13 | -3 | -23 | 0
CCOC(=O)CSc1nc2cc(C)ccc2cc1C#N | 49* | · | 40 | -418 | ·
Cc1cc(C)n(C(N)=NC(=O)c2ccc([N+](=O)[O-])cc2)n1 | 10 | 28 | 95* | -71 | 1
COC(=O)/C(=C\C(=O)c1ccccc1)Nc1ccc(OC)cc1 | 29 | 16 | · | -10 | 0
COc1ccc(/C=N/Nc2ccc(C(=O)O)cc2)cc1OC | 33* | 21 | 28 | -10 | -6
CCCNC(=O)[C@@H]1[C@@H](CO)[C@@H]2Cn3c(ccc(-c4ccc(F)cc4)c3=O)[C@@H]2N1CC1CC1 | · | 2 | · | · | 2
O=C(C1CCCCC1)N1C[C@H]2[C@@H](c3ccccc31)[C@H](CO)N2C(=O)c1ccccc1F | · | 3 | · | · | 2
CCCN(CCC)C(=O)c1cc2c(=O)n3cccc(C)c3nc2s1 | -2 | 6 | -14 | 58* | 2
O=c1cccc2n1Cc1cc3ccccc3nc1-2 | 39* | · | 40 | · | 0
COc1ccc(C)cc1NCc1cc(=O)oc2cc(-c3ccccc3)c(O)cc12 | · | 107* | 34 | -12 | ·
COc1ccccc1NC(=O)NC(=O)c1ccccc1 | 47* | -5 | · | -97 | -1
Cc1ccc(OC(=O)c2cccc([N+](=O)[O-])c2)c(-n2nc3ccccc3n2)c1 | 43* | -31 | 76 | -146 | ·
C[C@H]1CCCCO[C@H](CN(C)C(=O)CCC(F)(F)F)[C@@H](C)CN([C@@H](C)CO)C(=O)c2cc(NC(=O)CCC(F)(F)F)ccc2O1 | · | -7 | · | 12[16.7 µM] | 0
Cc1ccc(NC(=O)Cn2c(O)c(N=NC(=O)c3cc4ccccc4cc3O)c3ccccc32)cc1 | 1 | 0 | -40 | 33 | -7
CCCCSc1ncnc2c1ncn2C1CCCCO1 (stereo unspecified) | 52* | · | 90* | -35 | 4
C[C@H](CO)N1C[C@H](C)[C@@H](CN(C)S(=O)(=O)c2ccc(F)cc2)Oc2ccc(NS(=O)(=O)c3cn(C)cn3)cc2CC1=O | · | -5 | · | 64*[16.7 µM] | -2
Nc1ccccc1SC(CC(=O)c1ccccc1)c1cccc([N+](=O)[O-])c1 (stereo unspecified) | -21 | -17 | · | -118 | -8
COc1cc(/C=C/C(=O)OCC(=O)NCCc2ccccc2)ccc1OC(F)F | -2 | 61* | -8 | -3 | -2
Cc1nc(Nc2nc3ccccc3o2)nc(C)c1C(=O)Nc1ccc(F)cc1 | 43* | 13 | -8 | -6 | 2
COc1ccc(S(=O)(=O)Nc2ccc3c(c2)C(=O)N([C@H](C)CO)C[C@@H](C)[C@@H](CN(C)Cc2ccc(C(F)(F)F)cc2)OCCCC[C@@H](C)O3)cc1 | · | -16 | · | 55*[16.7 µM] | 0
O=C(c1cccnc1)N1C[C@@H]2[C@H](c3ccccc31)[C@H](CO)N2C(=O)CN1CCOCC1 | · | -2 | · | · | 1
COc1ccccc1NS(=O)(=O)c1cccc(NC(=O)NCCCl)c1 | 0 | 5 | 6 | 7 | 2
CN(C)CCCNC(=O)C[C@H]1CC[C@@H]2[C@H](COc3ccc(NC(=O)NC4CCCC4)cc3C(=O)N2C)O1 | · | 2 | · | -26[16.7 µM] | -4
CN(c1cccc(NC(=O)CSc2ccc(Cl)cc2)c1)S(C)(=O)=O | · | -17 | 0 | 61* | ·

Source: PubChem (Broad Institute)
